# Results as given in article PMC8384837, “Expanding the binding specificity for RNA recognition by a PUF domain”.
# Changes are numbered by the printed parent chain.
# Assays:
# Assay in all cases: yeast three-hybrid, YBZ-1, SC-Leu-His + 0.5 mM 3-AT, 4 days
# Details in all cases: tags: N-Gal4 AD-HA kept; label: inside an RPR1-promoter hybrid RNA with tandem MS2 sites; ssRNA
# PUM1 PUF domain R4-RCG = PUM1 PUF domain R4-RCG (Homo sapiens, UniProt Q14671 828-1176, N971R;H972C;Q975G)
# Outline: (§1)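 The interaction score is the logarithmic change in variant frequency from input to selection. It uses log2, with a pseudocount of 1 for absent variants, and frequencies came from PCR-amplified, Illumina-sequenced repeat regions. The libraries were Pumilio-1 PUF domains randomized at the three base-contacting residues per repeat, co-expressed with matching RNA elements in strain YBZ-1 (LexA–MS2 coat fusion, HIS3 reporter). Plating lasted four days on SC-Leu (input) or SC-Leu-His + 0.5 mM 3-AT (selection).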
# PUM1 PUF domain R4-APS = PUM1 PUF domain R4-APS (Homo sapiens, UniProt Q14671 828-1176, N971A;H972P;Q975S)
# Outline: as §1
# PUM1 PUF domain R6-SWC = target: T1, PUM1 PUF domain R6-SWC (Homo sapiens, UniProt Q14671 828-1176, N1043S;Y1044W;Q1047C)
# T1 sequence: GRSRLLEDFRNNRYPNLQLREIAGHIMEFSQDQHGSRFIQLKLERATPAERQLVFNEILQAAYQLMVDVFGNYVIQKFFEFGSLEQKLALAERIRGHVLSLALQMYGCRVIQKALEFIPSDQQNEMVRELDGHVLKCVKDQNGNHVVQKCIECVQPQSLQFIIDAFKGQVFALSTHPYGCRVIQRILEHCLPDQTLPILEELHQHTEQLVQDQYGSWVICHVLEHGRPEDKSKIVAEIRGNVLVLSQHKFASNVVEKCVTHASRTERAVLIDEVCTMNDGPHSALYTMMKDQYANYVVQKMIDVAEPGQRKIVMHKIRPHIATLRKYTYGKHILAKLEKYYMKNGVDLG
# Outline: as §1
# PUM1 PUF domain R8-KKR = PUM1 PUF domain R8-KKR (Homo sapiens, UniProt Q14671 828-1176, N1122K;Y1123K;Q1126R)
# Outline: as §1
# PUM1 PUF domain R4-VGI = PUM1 PUF domain R4-VGI (Homo sapiens, UniProt Q14671 828-1176, N971V;H972G;Q975I)
# Outline: as §1
# PUM1 PUF domain R6-FWV = target: T2, PUM1 PUF domain R6-FWV (Homo sapiens, UniProt Q14671 828-1176, N1043F;Y1044W;Q1047V)
# T2 sequence: T1 sequence with S216F, C220V
# Outline: as §1
# PUM1 PUF domain R4-DWM = PUM1 PUF domain R4-DWM (Homo sapiens, UniProt Q14671 828-1176, N971D;H972W;Q975M)
# Outline: as §1
# PUM1 PUF domain R8-RRV = PUM1 PUF domain R8-RRV (Homo sapiens, UniProt Q14671 828-1176, N1122R;Y1123R;Q1126V)
# Outline: as §1
# PUM1 PUF domain R3-DHL = PUM1 PUF domain R3-DHL (Homo sapiens, UniProt Q14671 828-1176, C935D;R936H;Q939L)
# Outline: as §1
# PUM1 PUF domain R3-TYH = PUM1 PUF domain R3-TYH (Homo sapiens, UniProt Q14671 828-1176, C935T;R936Y;Q939H)
# Outline: as §1
# PUM1 PUF domain R1-KWM = PUM1 PUF domain R1-KWM (Homo sapiens, UniProt Q14671 828-1176, S863K;R864W;Q867M)
# Outline: as §1
# PUM1 PUF domain R1-GRH = PUM1 PUF domain R1-GRH (Homo sapiens, UniProt Q14671 828-1176, S863G;Q867H)
# Outline: as §1
# PUM1 PUF domain R3-LHA = PUM1 PUF domain R3-LHA (Homo sapiens, UniProt Q14671 828-1176, C935L;R936H;Q939A)
# Outline: as §1
# PUM1 PUF domain R3-WYS = PUM1 PUF domain R3-WYS (Homo sapiens, UniProt Q14671 828-1176, C935W;R936Y;Q939S)
# Outline: as §1
# PUM1 PUF domain R3-FIG = PUM1 PUF domain R3-FIG (Homo sapiens, UniProt Q14671 828-1176, C935F;R936I;Q939G)
# Outline: as §1
# PUM1 PUF domain R5-AAD = PUM1 PUF domain R5-AAD (Homo sapiens, UniProt Q14671 828-1176, C1007A;R1008A;Q1011D)
# Outline: as §1
# PUM1 PUF domain R5-ASR = PUM1 PUF domain R5-ASR (Homo sapiens, UniProt Q14671 828-1176, C1007A;R1008S;Q1011R)
# Outline: as §1
# PUM1 PUF domain R5-WSR = PUM1 PUF domain R5-WSR (Homo sapiens, UniProt Q14671 828-1176, C1007W;R1008S;Q1011R)
# Outline: as §1
sequence,measurement,setting,value
GGCUAGAACUAGUGGAUCCCCCGGCGCCCGGCGGCUCGAGCCCGGGUAAGUGUAAAUAGUCUGCAUGCCGCCGGGCGCCAUGCCUGCAGGUCGACUCUAGAAAACAUG,binding signal,PUM1 PUF domain R4-RCG,3.26 log2 enrichment (interaction score)
same,binding signal,PUM1 PUF domain R4-APS,4.36 log2 enrichment (interaction score)
same,binding signal,PUM1 PUF domain R6-SWC,3.92 log2 enrichment (interaction score)
same,binding signal,PUM1 PUF domain R8-KKR,1.33 log2 enrichment (interaction score)
same,binding signal,PUM1 PUF domain R4-VGI,2.49 log2 enrichment (interaction score)
same,binding signal,PUM1 PUF domain R6-FWV,4.97 log2 enrichment (interaction score)
same,binding signal,PUM1 PUF domain R4-DWM,6.03 log2 enrichment (interaction score)
same,binding signal,PUM1 PUF domain R8-RRV,0.86 log2 enrichment (interaction score)
same,binding signal,PUM1 PUF domain R3-DHL,3.42 log2 enrichment (interaction score)
same,binding signal,PUM1 PUF domain R3-TYH,2.88 log2 enrichment (interaction score)
GGCUAGAACUAGUGGAUCCCCCGGCGCCCGGCGGCUCGAGCCCGGGUAAGUGUAAAUUGUCUGCAUGCCGCCGGGCGCCAUGCCUGCAGGUCGACUCUAGAAAACAUG,binding signal,PUM1 PUF domain R1-KWM,3.92 log2 enrichment (interaction score)
same,binding signal,PUM1 PUF domain R1-GRH,2.32 log2 enrichment (interaction score)
GGCUAGAACUAGUGGAUCCCCCGGCGCCCGGCGGCUCGAGCCCGGGUAAGUGUAAAUGGUCUGCAUGCCGCCGGGCGCCAUGCCUGCAGGUCGACUCUAGAAAACAUG,binding signal,PUM1 PUF domain R1-KWM,1.15 log2 enrichment (interaction score)
GGCUAGAACUAGUGGAUCCCCCGGCGCCCGGCGGCUCGAGCCCGGGUAAGUGUAAAUCGUCUGCAUGCCGCCGGGCGCCAUGCCUGCAGGUCGACUCUAGAAAACAUG,binding signal,PUM1 PUF domain R1-GRH,1.98 log2 enrichment (interaction score)
GGCUAGAACUAGUGGAUCCCCCGGCGCCCGGCGGCUCGAGCCCGGGUAAGUGUACAUAGUCUGCAUGCCGCCGGGCGCCAUGCCUGCAGGUCGACUCUAGAAAACAUG,binding signal,PUM1 PUF domain R4-APS,1.86 log2 enrichment (interaction score)
same,binding signal,PUM1 PUF domain R4-DWM,4.24 log2 enrichment (interaction score)
GGCUAGAACUAGUGGAUCCCCCGGCGCCCGGCGGCUCGAGCCCGGGUAAGCGUAAAUAGUCUGCAUGCCGCCGGGCGCCAUGCCUGCAGGUCGACUCUAGAAAACAUG,binding signal,PUM1 PUF domain R8-KKR,5.03 log2 enrichment (interaction score)
same,binding signal,PUM1 PUF domain R8-RRV,2.4 log2 enrichment (interaction score)
GGCUAGAACUAGUGGAUCCCCCGGCGCCCGGCGGCUCGAGCCCGGGUAAGUGUAAGUAGUCUGCAUGCCGCCGGGCGCCAUGCCUGCAGGUCGACUCUAGAAAACAUG,binding signal,PUM1 PUF domain R3-LHA,6.33 log2 enrichment (interaction score)
same,binding signal,PUM1 PUF domain R3-WYS,2.89 log2 enrichment (interaction score)
same,binding signal,PUM1 PUF domain R3-FIG,3.51 log2 enrichment (interaction score)
GGCUAGAACUAGUGGAUCCCCCGGCGCCCGGCGGCUCGAGCCCGGGUAAGUGUAAUUAGUCUGCAUGCCGCCGGGCGCCAUGCCUGCAGGUCGACUCUAGAAAACAUG,binding signal,PUM1 PUF domain R3-LHA,3.56 log2 enrichment (interaction score)
GGCUAGAACUAGUGGAUCCCCCGGCGCCCGGCGGCUCGAGCCCGGGUAAGUGUGAAUAGUCUGCAUGCCGCCGGGCGCCAUGCCUGCAGGUCGACUCUAGAAAACAUG,binding signal,PUM1 PUF domain R5-AAD,2.97 log2 enrichment (interaction score)
GGCUAGAACUAGUGGAUCCCCCGGCGCCCGGCGGCUCGAGCCCGGGUAAGUGUCAAUAGUCUGCAUGCCGCCGGGCGCCAUGCCUGCAGGUCGACUCUAGAAAACAUG,binding signal,PUM1 PUF domain R5-ASR,5.07 log2 enrichment (interaction score)
same,binding signal,PUM1 PUF domain R5-WSR,5.87 log2 enrichment (interaction score)
GGCUAGAACUAGUGGAUCCCCCGGCGCCCGGCGGCUCGAGCCCGGGUAAGUGUUAAUAGUCUGCAUGCCGCCGGGCGCCAUGCCUGCAGGUCGACUCUAGAAAACAUG,binding signal,PUM1 PUF domain R5-ASR,1.28 log2 enrichment (interaction score)
